# Screen size: about 360,000 compounds; about 16,000 (4.4%) were called active. Roughly 9% stayed inconclusive and do not appear here. Calls follow the shape of the dose curve; as a rule, active = well fitted inhibition curve with a large enough effect; inconclusive = small, poorly fitted or top-dose-only effect; inactive = no such curve, though single readings can be large or run the other way. The list comes from a sample in which actives are over-represented; it also holds similar structures and randomly drawn compounds.
# Target: Bromodomain adjacent to zinc finger domain protein 2B (Homo sapiens) (UniProt Q9UIF8)
# Sequence (Q9UIF8 whole entry, looked up, the tested form may be a part): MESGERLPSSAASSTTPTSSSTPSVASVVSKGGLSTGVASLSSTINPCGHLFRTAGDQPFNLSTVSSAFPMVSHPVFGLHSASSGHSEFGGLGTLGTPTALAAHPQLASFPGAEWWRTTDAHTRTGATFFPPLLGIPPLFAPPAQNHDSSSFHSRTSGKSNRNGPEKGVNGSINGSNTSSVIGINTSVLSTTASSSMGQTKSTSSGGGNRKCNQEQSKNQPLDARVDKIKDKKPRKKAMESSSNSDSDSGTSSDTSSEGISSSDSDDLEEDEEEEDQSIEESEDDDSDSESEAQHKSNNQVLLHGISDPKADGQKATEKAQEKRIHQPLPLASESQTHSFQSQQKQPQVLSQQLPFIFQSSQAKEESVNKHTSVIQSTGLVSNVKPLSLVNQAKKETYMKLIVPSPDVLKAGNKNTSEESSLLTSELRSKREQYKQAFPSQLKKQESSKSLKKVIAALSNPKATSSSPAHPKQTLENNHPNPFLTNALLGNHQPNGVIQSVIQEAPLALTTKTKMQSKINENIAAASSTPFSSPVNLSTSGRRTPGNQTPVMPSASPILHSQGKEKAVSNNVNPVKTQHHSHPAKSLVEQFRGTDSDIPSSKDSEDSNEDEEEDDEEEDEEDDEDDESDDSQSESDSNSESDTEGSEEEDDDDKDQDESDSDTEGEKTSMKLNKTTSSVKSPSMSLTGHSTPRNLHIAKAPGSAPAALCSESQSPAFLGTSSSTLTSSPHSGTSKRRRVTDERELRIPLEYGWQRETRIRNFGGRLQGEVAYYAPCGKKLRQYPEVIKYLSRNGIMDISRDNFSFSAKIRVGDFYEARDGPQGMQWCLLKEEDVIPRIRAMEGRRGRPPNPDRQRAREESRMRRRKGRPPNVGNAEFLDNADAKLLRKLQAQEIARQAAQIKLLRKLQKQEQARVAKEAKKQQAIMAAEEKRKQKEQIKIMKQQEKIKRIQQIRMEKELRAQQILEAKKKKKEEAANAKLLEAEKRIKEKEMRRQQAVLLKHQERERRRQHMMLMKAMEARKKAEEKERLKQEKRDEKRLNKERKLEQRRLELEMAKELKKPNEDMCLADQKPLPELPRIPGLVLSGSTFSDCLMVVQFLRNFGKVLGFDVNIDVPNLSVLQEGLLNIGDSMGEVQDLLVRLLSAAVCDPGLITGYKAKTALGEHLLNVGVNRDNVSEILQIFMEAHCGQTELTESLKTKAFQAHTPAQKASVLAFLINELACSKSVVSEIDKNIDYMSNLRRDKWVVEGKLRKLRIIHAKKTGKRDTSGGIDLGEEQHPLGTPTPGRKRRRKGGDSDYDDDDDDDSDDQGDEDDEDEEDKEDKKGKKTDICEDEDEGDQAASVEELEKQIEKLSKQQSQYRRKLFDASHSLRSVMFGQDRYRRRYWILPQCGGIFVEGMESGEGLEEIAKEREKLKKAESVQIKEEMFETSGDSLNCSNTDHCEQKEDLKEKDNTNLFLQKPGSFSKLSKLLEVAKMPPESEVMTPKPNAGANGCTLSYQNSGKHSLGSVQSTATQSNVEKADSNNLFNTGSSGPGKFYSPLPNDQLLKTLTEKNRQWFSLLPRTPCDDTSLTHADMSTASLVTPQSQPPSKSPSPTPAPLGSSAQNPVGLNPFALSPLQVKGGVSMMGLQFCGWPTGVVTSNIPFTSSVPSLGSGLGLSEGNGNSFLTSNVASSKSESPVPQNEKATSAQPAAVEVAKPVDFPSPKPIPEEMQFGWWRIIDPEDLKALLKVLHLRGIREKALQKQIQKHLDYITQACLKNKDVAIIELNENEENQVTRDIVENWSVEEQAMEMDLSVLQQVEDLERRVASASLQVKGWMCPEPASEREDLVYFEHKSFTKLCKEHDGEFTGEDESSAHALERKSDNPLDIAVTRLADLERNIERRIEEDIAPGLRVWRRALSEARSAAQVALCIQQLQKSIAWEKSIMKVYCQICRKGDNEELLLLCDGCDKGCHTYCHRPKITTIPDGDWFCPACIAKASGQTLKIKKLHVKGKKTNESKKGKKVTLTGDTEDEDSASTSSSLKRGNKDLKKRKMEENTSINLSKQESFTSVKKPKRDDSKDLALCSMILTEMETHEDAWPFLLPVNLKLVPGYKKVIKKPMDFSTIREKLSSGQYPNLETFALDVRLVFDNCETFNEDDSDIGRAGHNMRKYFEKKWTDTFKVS
# Experiment: qHTS Assay for Inhibitors of BAZ2B; also: nearly all actives have a fitted effect of over 60% in size
# Settings: AlphaScreen BAZ2B-H3K14Ac peptide displacement; series mostly up to 114 µM; activity change, negative = inhibition: at the top concentration
# Summary of the method: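 AlphaScreen luminescence quantifies BAZ2B engagement of H3K14Ac peptide; the protein and biotinylated peptide are both at 50 nM final, buffer PBS pH 7.4 with 0.01% Tween-20, all steps at room temperature.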
# % is scaled to controls: 0 for no effect and ±100 for the full control effect; potency is read from the fitted curve at half-maximal effect.
Compound,Potency,"activity change, negative = inhibition"
O=C(NCCS(=O)(=O)N1CCN(c2ccc(F)cc2)CC1)c1ccccc1Br,–,-5.66% (inactive)
Cc1ccc(NC(=O)CSc2nc3c([nH]c4ccccc43)c(=O)n2-c2ccccc2)cc1Cl,–,1.24% (inactive)
FC(F)(F)c1cc(Nc2nc3ccccc3c3nncn23)ccc1Cl,–,-0.167% (inactive)
O=C(Nc1ccccc1-c1ccccc1)c1ccccc1[N+](=O)[O-],–,-5.53% (inactive)
Cc1ccc(-c2cn3c(n2)sc2cc(C(=O)NCc4cccs4)ccc23)c(C)c1,–,55.2% (inactive)
CCc1cc2c(cc3c(=O)n(CC(=O)NCc4cccc(Cl)c4)nc(CC)n32)s1,–,-7.23% (inactive)
COc1cc(/C=C2/SC(=S)N(Cc3ccccc3)C2=O)cc(OC)c1O,12.6 µM (active),–
CCOc1ccccc1OCCCNCc1ccccc1,79.4 µM (active),–
Cc1ccccc1CS(=O)(=O)CC1Nc2ccc(C(=O)NCc3ccc(Cl)cc3)cc2NC1=O (stereo not given),–,5.28% [at 57.1 µM] (inactive)
COc1ccccc1C1=Nc2cccc3cccc(c23)N1,39.8 µM (active),–
Cn1c(Nc2ccccc2)cc(=O)n(C)c1=O,–,5.28% (inactive)
COc1ccc(CNC(=O)CS(=O)Cc2nc(-c3cccc(C)c3)oc2C)cc1 (stereo not given),–,-24.3% (inactive)
CN1CCN(c2oc(-c3ccc(COc4ccc(Cl)cc4)o3)nc2C#N)CC1,25.1 µM (active),–
COc1ccc(N2CCN(c3ccc([N+](=O)[O-])cc3Cl)CC2)cc1,10 µM (active),–
CCOC(=O)CNC(=O)N1c2ccccc2Sc2ccccc21,–,1.76% (inactive)
CC(C)(C)c1ccc(S(=O)(=O)N2CCN(C(=O)c3cc(-c4ccc(Br)cc4)n[nH]3)CC2)cc1,–,-6.78% (inactive)
COC(=O)Cc1ccc(NC(=S)NCc2ccccc2)cc1,–,-2.73% (inactive)
COc1ccc(NC(=O)NC(C)c2c(-n3cccc3)sc(C)c2C)cc1OC (stereo not given),35.5 µM (active),–
COc1ccc(/C=C2/C(=O)OCc3cc(OC)c(OC)cc32)c(OC)c1,–,-4.92% (inactive)
Cc1cc2c(cc3c(SCc4cccc(Cl)c4)nnc(C)n32)o1,25.1 µM (active),–
CN(C)c1ccc(/C=C2\NC(=S)N(Cc3ccccc3)C2=O)cc1,28.2 µM (active),–
Cc1cc2c(cc1C)C(c1cccc(OC(C)C)c1)CC(=O)N2 (stereo not given),–,-1.89% (inactive)

Compound,Potency,"activity change, negative = inhibition"
Cc1cc(F)ccc1NC(=S)NCCc1ccccc1,–,-10.7% (inactive)
Cc1nn(C(C)C(=O)NCCc2ccccc2)c(=O)c2c1sc1ccccc12 (stereo not given),–,-8.46% (inactive)
O=C(Nc1ncc([N+](=O)[O-])s1)C1COc2ccccc2O1 (stereo not given),–,-24% (inactive)
N#Cc1ccccc1Cn1cnc2nc3c(cc2c1=O)CCCC3,–,-3.89% (inactive)
O=C(Nc1n[nH]c(C(F)(F)F)n1)c1cccs1,–,-9.64% (inactive)
COc1cc(OC)cc(C(=O)Nc2c(C(=O)Nc3ccc(F)cc3)oc3ccccc23)c1,–,-0.325% (inactive)
CCCC(=O)N1CCN(c2nc3c(OC)ccc(C)c3s2)CC1,–,-9.35% (inactive)
CN1C2CCC1/C(=C\c1ccccc1Cl)C(=O)/C2=C\c1ccccc1Cl,39.8 µM (active),–
CC(=O)Nc1cccc(Oc2cc(C#N)c(C#N)cc2N2CCOCC2)c1,–,6.72% (inactive)
N#C/C(=C/c1ccc(N2CCOCC2)o1)C(=O)N1CCOCC1,–,-0.368% (inactive)
O=C(O)c1ccc2c(c1)C(=O)N(NC(=O)c1ccc(O)cc1)C2=O,–,-2.56% (inactive)
CCN1CCN(c2ncc3c(n2)CC(c2ccccc2O)CC3=O)CC1 (stereo not given),–,-3.34% (inactive)
O=C(COc1ccccc1[N+](=O)[O-])NC1CC1,–,-4.34% (inactive)
CC(=O)NCc1ccc(-c2csc(NC(=O)CCCc3nc4ccccc4c(=O)[nH]3)n2)cc1,–,-1.79% (inactive)
CCOC(=O)N1CCc2c(sc3c2C(=O)NC(c2ccccc2F)N3)C1 (stereo not given),–,-8.51% (inactive)
CSc1nc2ccc(S(=O)(=O)N3CCc4ccccc43)cc2s1,–,8.85% (inactive)
Cc1c(C)c(C)c(S(=O)(=O)NCCc2ccccn2)c(C)c1C,–,-3.43% (inactive)
Cc1cccc(N2CCN(C(=O)CCn3c(=O)c4cccn4c4cccnc43)CC2C)c1 (stereo not given),–,-36.6% (inactive)
COc1ccc(N2CCN(C3CCCCC3NS(=O)(=O)c3ccccc3)CC2)cc1 (stereo not given),17.8 µM (active),–
Cc1ccc(-n2c(=O)c3cccnc3n2CC(=O)Nc2ccccc2C(F)(F)F)cc1C,–,12.9% (inactive)
COc1ccc(/C=C2\SC(=O)N(CCC(=O)NCCCn3ccnc3)C2=O)cc1,–,-34.5% (inactive)
COc1cccc(/C=N\NC(=O)C2=NNC(=O)C2C)c1O (stereo not given),50.1 µM (active),–

Compound,Potency,"activity change, negative = inhibition"
Clc1cccc(-n2ncc3c(NCCc4ccccc4)ncnc32)c1,–,42.4% (inactive)
Cc1ccc(Cc2nc3ccccc3nc2SCC(=O)Nc2cccc(C(F)(F)F)c2)cc1,–,-2.14% (inactive)
COc1cc(C(=O)N(Cc2ccc(C(C)C)cc2)C2CCS(=O)(=O)C2)cc(OC)c1OC (stereo not given),–,2.98% (inactive)
COc1ccc(C2C=C(c3ccc(Br)cc3)Nc3nc(NS(C)(=O)=O)nn32)cc1 (stereo not given),–,3.31% (inactive)
COc1ccc(OC)c(CNC(=O)Cn2nc(C)c3c(C)n(-c4ccccc4)nc3c2=O)c1,–,-15.4% (inactive)
CC(=O)N(C1=C(Cl)C(=O)c2ccccc2C1=O)c1ccc(C(=O)O)cc1,28.2 µM (active),–
COc1ccc(/C=C(\C#N)C(=O)OCC(=O)N(C)C2CCS(=O)(=O)C2)cc1 (stereo not given),–,12.8% (inactive)
Cc1ccc(NC(=O)CSc2nc3ccccc3c3nc(CCn4cncc4C)nn23)cc1F,–,-16.9% (inactive)
Oc1c(CN2CCN(c3ccc(F)cc3)CC2)cc(Cl)c2cccnc12,22.4 µM (active),–
O=C(CCS(=O)(=O)c1ccc(Br)cc1)NCCc1ccc(Cl)cc1,50.1 µM (active),–
CCCN(CCC)CCCNC(=O)Cn1ncc2c3ccccc3n(Cc3ccccc3)c2c1=O,–,-11.5% (inactive)
COc1cc(Cl)c(C)cc1NC(=O)CCc1nc2cccnc2n1Cc1cccs1,–,-18% (inactive)
Cc1ccc(OCc2nc(C#N)c(N3CCCC3)o2)cc1,–,7.75% (inactive)
CC1CCN(c2nc3ccc(C(=O)N4CCN(c5ccccc5)CC4)cc3s2)CC1,–,-37% (inactive)
COc1ccc(OCC(=O)Nc2cccc(C(=O)OCc3cc(=O)n4nc(C)sc4n3)c2)cc1,–,-5.85% (inactive)
CCOC(=O)c1ccc(NC(=O)C2CC(=O)NC(=Nc3ccc(C)c(C)c3)S2)cc1 (stereo not given),–,-0.662% (inactive)
Cc1ccc2sc(N(Cc3cccnc3)C(=O)C3COc4ccccc4O3)nc2c1C (stereo not given),–,-2.8% (inactive)
COc1ccc(-c2onc(C)c2C)cc1S(=O)(=O)NCC1CCN(Cc2cccc(F)c2)CC1,–,-27.4% (inactive)
CCN(CC)S(=O)(=O)c1cc(C(=O)Nc2ccccn2)ccc1C,–,-5.55% (inactive)
O=C(NC1CCCCC1)c1ccc2c(c1)N(Cc1ccc(Cl)cc1)C(=O)c1ccccc1S2=O (stereo not given),–,-6.93% (inactive)
CCOCCCNCc1ccc(OCc2ccc(F)cc2)c(OC)c1,–,-9.74% (inactive)
